# Screening data: PubChem BioAssay, National Center for Advancing Translational Sciences (NCATS)
# Rows were chosen to be rich in hits. Some 19% of all compounds tested hit in one or more screens of this group.
# AMA1-RON2 inh: qHTS for Inhibitors of AMA1-RON; Towards Development of Antimalarial Drug Lead: Primary Screen. Plasmodium falciparum AMA1 (3D7) - RON2 peptide interaction. AlphaScreen AMA1-biotinylated RON2 peptide binding. Potency, µM (doses to about 58.2 µM), actives largely listed as inhibitors. actives 0.2% (n = 360,000). AID 720542, 2013; further: nearly all actives have a fitted effect of over 45% in size
#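 AMA1 (3D7) with his tag at 25 nM final met compounds first, then biotinylated RON2 peptide at 25 nM; detection used donor plus acceptor beads, 10 µg/mL apiece, read by AlphaScreen after 30 min at room temperature.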
# Shiga toxin inh: A qHTS for Small Molecule Inhibitors of Shiga Toxin; inhibition, % at 38.7 µM; actives 9.2% (n = 290,000); Vero cells, Shiga toxin protein synthesis inhibition reporter; AID 2315, 2010; in the data active means inhibition mostly above about 28%, no sharp cut-off; inactive means mostly below about 43%
# Pf growth 48h: Primary qHTS for delayed death inhibitors of the malarial parasite plastid, 48 hour incubation. P. falciparum luciferase growth in erythrocytes, 48 h. Potency, µM (highest dose often 28.7 µM), hits mostly inhibitors. actives 5.9% (n = 310,000). AID 504832, 2011
#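 Growth was read as firefly luciferase luminescence after a 48 h, 37 C, 5% CO2 exposure of compounds to reporter-bearing P. falciparum cultures (0.1% parasitemia, 2% hematocrit final) in Albumax-supplemented RPMI 1640.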
# Pf growth 96h: Primary qHTS for delayed death inhibitors of the malarial parasite plastid, 96 hour incubation; actives 6.9% (n = 320,000); P. falciparum luciferase reporter growth, 96 h; Potency, µM (doses to about 28.7 µM), most hits filed as inhibitors; AID 504834, 2011
#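 Two-generation exposure (96 h) targets delayed-death phenotype. Reporter parasites carrying integrated firefly luciferase, in red cells at 2% hematocrit and 0.05% parasitemia final, kept at 37 C, 5% CO2; luminescence loss indicates inhibition.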
# CHX counter: Cycloheximide Counterscreen for Small Molecule Inhibitors of Shiga Toxin; max response, %; actives 12% (n = 300,000); cell reporter, cycloheximide protein synthesis inhibition counterscreen; AID 2314, 2010; in the data active means max response mostly above about 13%, no sharp cut-off; inactive means mostly below about 14%; further: read at 38.3 µM for the half of the compounds with a filed dose
# SARS PLP yeast: qHTS of Yeast-based Assay for SARS-CoV PLP | S. cerevisiae expressing SARS-CoV PLpro, growth rescue | Potency, µM (series often up to 32.9 µM), hits mostly activators | actives 0.19% (n = 330,000) | AID 485353, 2010; calls by dose curve; further: nearly all actives have a fitted effect of over 55% in size
# Hits are given with their value; – = inactive; ? = inconclusive; · = no result shown; + = active, no number; [ ] = dose if it differs, or a comment. Unless noted, the call rests on the fitted dose curve; in most records, active means well fitted curve in the direction sought with a large enough effect; inconclusive means small, poorly fitted or top-dose-only effect, or another doubt; inactive means no such curve, though single readings can be large; an effect the other way counts as inactive or inconclusive.
SMILES,AMA1-RON2 inh,Shiga toxin inh,Pf growth 48h,Pf growth 96h,CHX counter,SARS PLP yeast
COC(=O)c1ccccc1NC(=O)c1ccccc1N(C)S(C)(=O)=O,–,–,–,–,–,–
CCOC(=O)C1(C)CCN1C(=O)c1csnn1 (stereo not drawn),–,·,·,·,·,·
O=C(CNC(=O)c1cccs1)OCc1c(F)cccc1Cl,–,103.0,–,–,48.4,–
COc1ccc(CCNC(=O)CC(c2ccccc2)c2cccc(C)c2O)cc1OC (stereo not drawn),–,–,?,–,–,–
O=C(CCSc1ccccc1)Nc1ccccc1Br,–,74,?,–,40,–
COc1ccc(C2=NN(C(=O)CSc3nc4ccccc4s3)C(c3ccc(OC)cc3)C2)cc1 (stereo not drawn),–[2.32 µM],–,11.7µM,?,–,–
COc1ccc(S(=O)(=O)N2CCOCC2)cc1NC(=O)COc1ccc2c(C)cc(=O)oc2c1,–,·,·,·,·,–
CCSc1nnc(SCC(=O)NC2CCCCC2)s1,–,·,–,–,·,–
O=C(COC(=O)c1cc2ccccc2o1)c1ccccc1,–,117.1,–,?,39.0,–
CCc1ccc(NC(=O)CSc2nc(N)c(NC(=O)c3ccc(F)c(F)c3)c(=O)[nH]2)cc1,–,24.9,–,–,17.0,–
Cc1cc(=O)[nH]c(SCC(=O)NCC2CCCO2)n1 (stereo not drawn),–,–,–,–,–,–
CCN(CC)C(=O)c1ccc(-c2cccs2)s1,–,93,?,–,56,–
O=C(NNC(=O)c1ccccc1O)c1ccc(Br)cc1,–,·,–,–,43.6,–
COc1ccc(NC(=O)c2cc3ccccn3n2)cc1,–,–,·,–,39.5,–
O=c1oc2ccccc2nc1/C=C(O)/C=C\c1ccccc1,–,47.3,–,–,36.1,–
CC(=O)c1ccc(N2C(=O)[C@@H]3[C@H](C2=O)[C@H]2c4ccccc4C=NN2[C@@H]3C(C)=O)cc1,–,–,–,–,10.2,–
S=C(NCc1ccc(Cl)cc1Cl)NC1CCCCC1,–[2.32 µM],–,?,?,–,–
Cc1ccnc(Nc2nc(-c3c(C)nc4sccn34)cs2)c1,–,–,3.29µM,?,31.7,–
Cc1cc(=O)[nH]c(N/N=C/c2ccc([N+](=O)[O-])cc2)n1,·,–,–,?,–,–
C#CCOCCOCCOCCNc1nc(N2CCN(C(=O)CCCCCCCCCCNC(=O)[C@@H](CCSC)n3cc(CCO)nn3)CC2)nc(N2CCN(C(=O)CCCCCCCCCCNC(=O)[C@H]([C@@H](C)CC)n3cc(CCCCCN)nn3)CC2)n1,?,·,1.7µM,2.1µM,·,–
O=C1c2ccccc2C(c2nnnn2Cc2ccccc2)N1Cc1cccnc1 (stereo not drawn),–,·,·,·,·,·
CC[C@H]1OC(=O)[C@H](C)[C@@H](O[C@H]2C[C@@](C)(OC)[C@@H](O)[C@H](C)O2)[C@H](C)[C@@H](O[C@@H]2O[C@H](C)C[C@H](N(C)C)[C@H]2O)[C@](C)(O)C[C@@H](C)CN(C)[C@H](C)[C@@H](O)[C@]1(C)O,–,·,13.5µM,0.135µM,·,·
CCCCNC(=O)NNC(=O)COc1cccc(C)c1C,–,–,–,–,–,–
Cc1ccccc1CN(c1ccc(C(=O)NCc2ccccn2)cc1)S(C)(=O)=O,–,–,–,–,–,–
COc1cccc(N=Nc2ccc3ccccc3c2O)c1,2.8µM,58,–,–,40,–
SMILES,AMA1-RON2 inh,Shiga toxin inh,Pf growth 48h,Pf growth 96h,CHX counter,SARS PLP yeast
Cc1cc2c(=O)n(Cc3ccco3)c(SCC(=O)N3CCCc4ccccc43)nc2s1,–,–,?,·,12,–
CC(=O)NC(=S)Nc1sc2c(c1C(N)=O)CCC(C)C2 (stereo not drawn),–,53,–,–,54,–
COC(=O)c1ccccc1NC(=O)CN1CCC(C(=O)c2ccc3c(c2)OCCO3)CC1,–,–,–,1.47µM,–,–
C=CCOc1ccc(/C=N/NC(=O)c2cc3c(OC)cc(OC)cc3[nH]2)cc1,–,–,3.3µM,2.3µM,–,–
CC[C@@H]1C=C(C)C[C@H](C)C[C@H](OC)[C@H]2O[C@@](O)(C(=O)C(=O)N3CCCC[C@H]3C(=O)O[C@H](/C(C)=C/[C@@H]3CC[C@@H](O)[C@H](OC)C3)[C@H](C)[C@@H](O)CC1=O)[C@H](C)C[C@@H]2OC,·,–,2.3µM,2.6µM,–,–
COc1ccc(C2OC(=O)CC2C(=O)NC2CCCCCC2)cc1OC (stereo not drawn),–,–,–,?,–,–
COCCNC(=O)C1CCCN(S(=O)(=O)c2cccc3nsnc23)C1 (stereo not drawn),–,–,–,?,–,–
COc1ccc(/C(C)=N/Nc2nc3ccccc3nc2C)cc1,–,76,–,–,45,–
CCc1cccc(NC(=O)Nc2cccs2)c1,–,+,?,?,28.2,–
C=CCC(NCc1ccco1)c1ccc(OC)cc1OC (stereo not drawn),·,–,–,10µM,–,–
CC(=O)Nc1ccc(OC(=O)c2ccco2)cc1,–,–,–,?,–,–
COc1ccc(C2CC(c3cccs3)=NN2C(=S)Nc2ccccc2)cc1OC (stereo not drawn),–,–,6.6µM,9.3µM,–,–
O=C(Cc1ccccc1)N1CCC(c2ccccc2)C1 (stereo not drawn),–,79.8,–,–,27.9,–
OCc1nc2ccccc2n1Cc1c(F)cccc1Cl,–,–,–,–,–,–
CCCCCN(C(=O)CCC(=O)OCC(=O)c1ccc(C(C)CC)cc1)c1c(N)n(CCCC)c(=O)[nH]c1=O (stereo not drawn),–,·,10µM,?,·,–
O=[N+]([O-])c1cc2c(cc1/C=N/Nc1nc(N3CCCC3)nc(N3CCCC3)n1)OCO2,–,–,–,–,–,–
CCC(C)C(=O)N1CCc2cc(-c3csc(N)n3)ccc21 (stereo not drawn),–,65.2,–,–,51.5,–
Nc1ccc(-c2nc3cc(N)ccc3o2)cc1,–,38,–,–,38,–
O=C(NCc1ccccc1C(F)(F)F)C1CC(c2ccccc2[N+](=O)[O-])=NO1 (stereo not drawn),–,–,–,–,–,–
CCOc1ccc2nc(SCC(=O)N3CCCCCC3)c(C#N)cc2c1,–,–,?,–,–,–
O=C(COc1ccc2ccccc2c1Br)N1CCOCC1,–,39,–,·,–,–
COc1ccc(NC(=O)c2cccc(NC(=O)c3ccccc3)c2)cc1,–,–,–,–,17.9,–
COCC(=O)Nc1cc(C)cn(Cc2ccccc2Cl)c1=O,–,·,–,0.0828µM,–,–
Cc1ccc(S(=O)(=O)Nc2c(O)c3ccccc3oc2=O)cc1C,–,–,–,–,–,–
O=C(O)c1cc(NC(=O)c2ccc3c(c2)C(=O)N(Cc2cccnc2)C3=O)cc(C(=O)O)c1,–,–,–,–,–,–
CC(C)Oc1ccc(/C(O)=C2/C(=O)C(=O)N(CCN(C)C)C2c2ccco2)cc1 (stereo not drawn),–,134.1,–,·,39.0,–
O=C(NCc1ccco1)C1CCN(c2nc3ccccc3n2Cc2ccc(F)cc2)CC1,–,–,·,10µM,–,–
CNC(=O)N(O)C1N(/N=C/c2ccc(C)cc2)C(=S)SC1(C)C (stereo not drawn),–,–,–[0.00184 µM],–,–,–
O=C(C1CCCO1)N1CCN(C(=S)Nc2ccccc2C(F)(F)F)CC1 (stereo not drawn),–,–,–,–,–,–
COc1ccc(S(=O)(=O)N2CCCCC2c2cc(C(=O)NCc3ccccc3)no2)cc1 (stereo not drawn),–,·,·,·,·,·
